Measurements as given in PubChem BioAssay AID1159580 (chemical genetic matrix, 2015).
“And” between values parts separate entries of the source, which are not always exact repeats. Equal entries are not always repeated. Out of some 5,500 compounds screened, about 2,000 (36%) were called active. Roughly 18% stayed inconclusive and do not appear here. No stated cut-off is given here; in the data, active means normalized growth mostly below about 0.91 (no sharp cut-off); inconclusive means no clear call, values can overlap the other calls; inactive means mostly above about 0.92. The list shows a part of the results.

Experiment: chemical genetic growth profiling, strain panel (AID 1159580);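 further: tested at 20 µM; growth read once vehicle control cultures reached saturation at 30 °C; 1 = growth at the plate median or of vehicle wells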
Conditions: S. cerevisiae deletion strains, growth OD

CC(=O)Nc1nnc(S(N)(=O)=O)s1
normalized growth (locus YAL013W, strain DEP1, stronger effect = lower value): 0.987 (inactive) | normalized growth (locus YAL021C, strain ccr4, stronger effect = lower value): 1 (inactive) | normalized growth (locus YAL026C, strain drs2, stronger effect = lower value): 1 (inactive) | normalized growth (locus YAL030W, strain snc1, stronger effect = lower value): 1.02 (inactive) | normalized growth (locus YAL040C, strain CLN3, stronger effect = lower value): 0.992 (inactive) | normalized growth (locus YBL061C, strain skt5, stronger effect = lower value): 1.01 (inactive) | normalized growth (locus YBR009C, strain hhf1, stronger effect = lower value): 0.991 (inactive) | normalized growth (locus YBR021W, strain FUR4, stronger effect = lower value): 0.944 (inactive) | normalized growth (locus YBR023C, strain chs3, stronger effect = lower value): 1.01 (inactive) | normalized growth (locus YBR171W, strain sec66, stronger effect = lower value): 1.02 (inactive) | normalized growth (locus YBR229C, strain ROT2, stronger effect = lower value): 0.95 (inactive) | normalized growth (locus YBR231C, strain swc5, stronger effect = lower value): 1.01 (inactive) | normalized growth (locus YBR279W, strain paf1, stronger effect = lower value): 1.01 (inactive) | normalized growth (locus YCL011C, strain gbp2, stronger effect = lower value): 1.02 (inactive) | normalized growth (locus YCL016C, strain dcc1, stronger effect = lower value): 1 (inactive) | normalized growth (locus YCL029C, strain bik1, stronger effect = lower value): 0.987 (inactive) | normalized growth (locus YCL061C, strain MRC1 (second series), stronger effect = lower value): 0.999 (inactive) | normalized growth (locus YCL069W, strain vba3, stronger effect = lower value): 1.02 (inactive) | normalized growth (locus YCR088W, strain abp1, stronger effect = lower value): 1.01 (inactive) | normalized growth (locus YDL005C, strain med2, stronger effect = lower value): 0.997 (inactive) | normalized growth (locus YDL035C, strain GPR1, stronger effect = lower value): 0.538 (active) | normalized growth (locus YDL040C, strain nat1, stronger effect = lower value): 1.01 (inactive) | normalized growth (locus YDL074C, strain BRE1, stronger effect = lower value): 0.709 (active) | normalized growth (locus YDL101C, strain DUN1, stronger effect = lower value): 0.878 (active) | normalized growth (locus YDL134C, strain PPH21, stronger effect = lower value): 0.621 (active) | normalized growth (locus YDL185W, strain tfp1, stronger effect = lower value): 0.998 (inactive) | normalized growth (locus YDL192W, strain arf1, stronger effect = lower value): 0.915 (active) | normalized growth (locus YDR001C, strain nth1, stronger effect = lower value): 1.01 (inactive) | normalized growth (locus YDR069C, strain doa4, stronger effect = lower value): 1.01 (inactive) | normalized growth (locus YDR101C, strain arx1, stronger effect = lower value): 0.998 (inactive) | normalized growth (locus YDR137W, strain rgp1, stronger effect = lower value): 1 (inactive) | normalized growth (locus YDR159W, strain sac3, stronger effect = lower value): 0.99 (inactive) | normalized growth (locus YDR162C, strain NBP2, stronger effect = lower value): 0.126 (active) | normalized growth (locus YDR195W, strain ref2): 1.01 (inactive) | normalized growth (locus YDR297W, strain sur2, stronger effect = lower value): 1.01 (inactive) | normalized growth (locus YDR318W, strain mcm21, stronger effect = lower value): 0.917 (active) | normalized growth (locus YDR334W, strain swr1, stronger effect = lower value): 1.01 (inactive) | normalized growth (locus YDR335W, strain msn5, stronger effect = lower value): 1 (inactive) | normalized growth (locus YDR388W, stronger effect = lower value): 0.959 (inactive) | normalized growth (locus YDR392W, strain spt3, stronger effect = lower value): 1 (inactive) | normalized growth (locus YDR502C, strain sam2, stronger effect = lower value): 0.943 (inactive) | normalized growth (locus YEL003W, strain gim4, stronger effect = lower value): 1.01 (inactive) | normalized growth (locus YEL037C, strain rad23, stronger effect = lower value): 1.02 (inactive) | normalized growth (locus YEL061C, strain CIN8 (second series), stronger effect = lower value): 1.02 (inactive) | normalized growth (locus YEL061C, strain CIN8, stronger effect = lower value): 0.728 (active) | normalized growth (locus YER002W, strain NOP16, stronger effect = lower value): 1.03 (inactive) | normalized growth (locus YER015W, strain faa2, stronger effect = lower value): 0.997 (inactive) | normalized growth (locus YER016W, strain bim1, stronger effect = lower value): 0.99 (inactive) | normalized growth (locus YER110C, stronger effect = lower value): 1.01 (inactive) | normalized growth (locus YER111C, strain swi4, stronger effect = lower value): 1.01 (inactive) | normalized growth (locus YER155C, strain BEM2 (second series), stronger effect = lower value): 1.03 (inactive) | normalized growth (locus YER155C, strain BEM2, stronger effect = lower value): 1.01 (inactive) | normalized growth (locus YER167W, strain BCK2, stronger effect = lower value): 0.748 (active) | normalized growth (locus YFR010W, strain ubp6, stronger effect = lower value): 1.03 (inactive) | normalized growth (locus YGL078C, strain dbp3, stronger effect = lower value): 1 (inactive) | normalized growth (locus YGL086W, strain mad1, stronger effect = lower value): 0.864 (active) | normalized growth (locus YGL167C, strain pmr1, stronger effect = lower value): 1.01 (inactive) | normalized growth (locus YGL173C, strain kem1, stronger effect = lower value): 1.02 (inactive) | normalized growth (locus YGL227W, strain vid30, stronger effect = lower value): 1.01 (inactive) | normalized growth (locus YGL240W, strain doc1, stronger effect = lower value): 1.01 (inactive) | normalized growth (locus YGL248W, strain PDE1, stronger effect = lower value): 0.585 (active) | normalized growth (locus YGL253W, strain hxk2, stronger effect = lower value): 1.01 (inactive) | normalized growth (locus YGR078C, strain PAC10, stronger effect = lower value): 0.477 (active) | normalized growth (locus YGR135W, strain pre9, stronger effect = lower value): 0.81 (active) | normalized growth (locus YGR252W, strain gcn5, stronger effect = lower value): 0.824 (inactive) | normalized growth (locus YHR013C, strain ard1, stronger effect = lower value): 1.02 (inactive) | normalized growth (locus YHR027C, strain rpn1, stronger effect = lower value): 0.999 (inactive) | normalized growth (locus YHR030C, strain SLT2, stronger effect = lower value): 0.707 (active) and 1 (inactive) | normalized growth (locus YHR079C, strain IRE1 (second series), stronger effect = lower value): 0.996 (inactive) | normalized growth (locus YHR079C, strain IRE1, stronger effect = lower value): 0.969 (inactive) | normalized growth (locus YHR094C, strain hxt1, stronger effect = lower value): 0.985 (inactive) | normalized growth (locus YHR129C, strain ARP1, stronger effect = lower value): 0.728 (active) | normalized growth (locus YHR142W, strain chs7, stronger effect = lower value): 1.01 (inactive) | normalized growth (locus YHR200W, strain rpn10, stronger effect = lower value): 0.985 (inactive) | normalized growth (locus YIL066C, strain RNR3, stronger effect = lower value): 0.24 (active) | normalized growth (locus YIL073C, strain SPO22, stronger effect = lower value): 0.202 (active) | normalized growth (locus YIL125W, strain kgd1, stronger effect = lower value): 1.01 (inactive) | normalized growth (locus YIR030C, strain dcg1, stronger effect = lower value): 1.01 (inactive) | normalized growth (locus YJL092W, strain hpr5, stronger effect = lower value): 1.02 (inactive) | normalized growth (locus YJL095W, strain BCK1 (second series), stronger effect = lower value): 1.01 (inactive) | normalized growth (locus YJL095W, strain BCK1, stronger effect = lower value): 0.773 (active) and 0.995 (inactive) | normalized growth (locus YJL115W, strain asf1, stronger effect = lower value): 1.02 (inactive) | normalized growth (locus YJL129C, strain trk1, stronger effect = lower value): 1.02 (inactive) | normalized growth (locus YJL134W, strain LCB3, stronger effect = lower value): 0.938 (inactive) | normalized growth (locus YJL154C, strain vps35, stronger effect = lower value): 1.02 (inactive) | normalized growth (locus YJL164C, strain tpk1, stronger effect = lower value): 1 (inactive) | normalized growth (locus YJL166W, strain qcr8, stronger effect = lower value): 1.01 (inactive) | normalized growth (locus YJL168C, strain set2, stronger effect = lower value): 0.979 (inactive) | normalized growth (locus YJL187C, strain SWE1 (second series), stronger effect = lower value): 0.793 (active) | normalized growth (locus YJR043C, strain POL32, stronger effect = lower value): 0.398 (active) | normalized growth (locus YJR066W, strain TOR1, stronger effect = lower value): 0.97 (inactive) | normalized growth (locus YJR075W, strain HOC1, stronger effect = lower value): 1.01 (inactive)
